In PubChem BioAssay (Tox21):
Inconclusive results are not listed. Activity calls are given as the source filed them. Calls follow the shape of the dose curve; as a rule, active = well fitted curve in the direction sought with a large enough effect in the repeat runs; inconclusive = weak or mixed curves; inactive = no such curve, though single readings can be large; an effect the other way counts as inactive or inconclusive.

Key:
[1] = qHTS RealTime-Glo MT Cell Viability Assay in HEK293 cells - 40 hour (AID 1224874); conditions: RealTime-Glo luminescence; max response: hits give low values; also: nearly all actives have a fitted effect of over 50% in size
Procedure, shortened: (§1)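 Viable HEK293 cells reduce a cell-permeant prosubstrate; the product diffuses out and is consumed by NanoLuc in the medium to give light. Compounds went in after a 5 h incubation and plates were read over the treatment course.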

[2] = A CellTox Green Cytotoxicity Assay to monitor cytotoxicity in HEK293 cells - 24 hour (AID 1224875); also: series mostly up to about 77 µM; nearly all actives have a fitted effect of over 45% in size
Procedure, shortened: (§2)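 Fluorescence intensity, read at 0, 8, 16, 24, 32 and 40 h of compound treatment, reflected dye binding to DNA of dead HEK293 cells; compounds (23 nL, DMSO) were added 5 h after plating cells with reagent.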

[3] = A CellTox Green Cytotoxicity Assay to monitor cytotoxicity in HepG2 cells - 16 hour (AID 1224876); also: nearly all actives have a fitted effect of over 45% in size
Procedure, shortened: (§3)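 Using 1536-well format, dye-containing HepG2 suspension was seeded, allowed 5 h at 37 C/5% CO2, dosed by pintool with compounds, positive and negative controls, and imaged for fluorescence across 40 h.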

[4] = qHTS RealTime-Glo MT Cell Viability Assay in HepG2 cells - 32 hour (AID 1224877); also: nearly all actives have a fitted effect of over 55% in size
Procedure, shortened: (§4)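 HepG2 cells were seeded at 600 cells/well together with NanoLuc luciferase and a cell-permeant prosubstrate, preincubated 5 h at 37 C/5% CO2, then pin-dosed with compounds in DMSO. Nonlytic luminescence from viable cells was read at each time point.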

[5] = A CellTox Green Cytotoxicity Assay to monitor cytotoxicity in HepG2 cells - 24 hour (AID 1224878); also: nearly all actives have a fitted effect of over 45% in size
Procedure, shortened: as §3

[6] = A CellTox Green Cytotoxicity Assay to monitor cytotoxicity in HepG2 cells - 40 hour (AID 1224879); also: nearly all actives have a fitted effect of over 40% in size
Procedure, shortened: as §3

[7] = qHTS RealTime-Glo MT Cell Viability Assay in HEK293 cells - 0 hour (AID 1224880); also: top concentration of the series differs between compounds; nearly all actives have a fitted effect of over 45% in size
Procedure, shortened: as §1

[8] = A CellTox Green Cytotoxicity Assay to monitor cytotoxicity in HEK293 cells - 32 hour (AID 1224881); also: nearly all actives have a fitted effect of over 40% in size
Procedure, shortened: as §2

[9] = A CellTox Green Cytotoxicity Assay to monitor cytotoxicity in HepG2 cells - 0 hour (AID 1224882); also: nearly all actives have a fitted effect of over 35% in size
Procedure, shortened: as §3

[10] = A CellTox Green Cytotoxicity Assay to monitor cytotoxicity in HepG2 cells - 32 hour (AID 1224883); also: nearly all actives have a fitted effect of over 50% in size
Procedure, shortened: as §3

[11] = A CellTox Green Cytotoxicity Assay to monitor cytotoxicity in HEK293 cells - 8 hour (AID 1224884); also: nearly all actives have a fitted effect of over 35% in size
Procedure, shortened: as §2

[12] = qHTS RealTime-Glo MT Cell Viability Assay in HepG2 cells - 16 hour (AID 1224885); also: nearly all actives have a fitted effect of over 50% in size
Procedure, shortened: as §4

[13] = qHTS RealTime-Glo MT Cell Viability Assay in HEK293 cells - 24 hour (AID 1224886); also: top concentration of the series differs between compounds; nearly all actives have a fitted effect of over 50% in size
Procedure, shortened: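 HEK293 cells were seeded at 600 cells/well together with NanoLuc luciferase and cell-permeant prosubstrate, preincubated 5 h at 37 C/5% CO2, then given compound in DMSO by pintool. Luminescence from viable-cell prosubstrate reduction was read repeatedly over 40 h.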

[14] = qHTS RealTime-Glo MT Cell Viability Assay in HEK293 cells - 8 hour (AID 1224887)
Procedure, shortened: as §1

[15] = A CellTox Green Cytotoxicity Assay to monitor cytotoxicity in HEK293 cells - 16 hour (AID 1224888); also: nearly all actives have a fitted effect of over 35% in size
Procedure, shortened: as §2

[16] = qHTS RealTime-Glo MT Cell Viability Assay in HepG2 cells - 0 hour (AID 1224889); also: nearly all actives have a fitted effect of over 50% in size
Procedure, shortened: as §4

[17] = A CellTox Green Cytotoxicity Assay to monitor cytotoxicity in HepG2 cells - 8 hour (AID 1224890); also: nearly all actives have a fitted effect of over 45% in size
Procedure, shortened: as §3

[18] = qHTS assay to identify small molecule antagonists of the estrogen receptor alpha (ER-alpha) signaling pathway using the BG1 cell line in the presence of 0.1 nM 17-beta-estradiol - cell viability counter screen (AID 1259241); also: nearly all actives have a fitted effect of over 40% in size
Procedure, shortened: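 VM7Luc4E2 cells (endogenous full-length ER-alpha, 4xERE-luciferase), cultured 5 days in charcoal-stripped serum, exposed to compounds with 0.1 nM 17beta-estradiol (final) for 22 hr at 37C. Viability read in same wells as live-cell protease fluorescence after 30 min.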

[19] = qHTS assay to identify small molecule antagonists of the androgen receptor (AR) signaling pathway using the MDA cell line in the presence of 0.5 nM R1881 - cell viability counter screen (AID 1259242); also: nearly all actives have a fitted effect of over 45% in size
Procedure, shortened: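 Viability of MDA-kb2 cells was multiplexed with the luciferase AR readout; after 16 hr with compounds and R1881 at 0.5 nM final, CellTiter-Fluor fluorescence was recorded.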

[20] = biological target: Androgen receptor (Homo sapiens) (UniProt P10275); assay: qHTS assay to identify small molecule antagonists of the androgen receptor (AR) signaling pathway using the MDA cell line in the presence of 0.5 nM R1881 (AID 1259243); also: nearly all actives have a fitted effect of over 50% in size
Procedure, shortened: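 Reporter cells cultured without CO2 receive test chemicals, then 0.5 nM R1881 final; after 16 hr at 37C, ONE-Glo is added and light output recorded.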
% is scaled to controls: 0 for no effect and ±100 for the full control effect.

Sequence of Androgen receptor (Homo sapiens) (P10275 whole entry, looked up): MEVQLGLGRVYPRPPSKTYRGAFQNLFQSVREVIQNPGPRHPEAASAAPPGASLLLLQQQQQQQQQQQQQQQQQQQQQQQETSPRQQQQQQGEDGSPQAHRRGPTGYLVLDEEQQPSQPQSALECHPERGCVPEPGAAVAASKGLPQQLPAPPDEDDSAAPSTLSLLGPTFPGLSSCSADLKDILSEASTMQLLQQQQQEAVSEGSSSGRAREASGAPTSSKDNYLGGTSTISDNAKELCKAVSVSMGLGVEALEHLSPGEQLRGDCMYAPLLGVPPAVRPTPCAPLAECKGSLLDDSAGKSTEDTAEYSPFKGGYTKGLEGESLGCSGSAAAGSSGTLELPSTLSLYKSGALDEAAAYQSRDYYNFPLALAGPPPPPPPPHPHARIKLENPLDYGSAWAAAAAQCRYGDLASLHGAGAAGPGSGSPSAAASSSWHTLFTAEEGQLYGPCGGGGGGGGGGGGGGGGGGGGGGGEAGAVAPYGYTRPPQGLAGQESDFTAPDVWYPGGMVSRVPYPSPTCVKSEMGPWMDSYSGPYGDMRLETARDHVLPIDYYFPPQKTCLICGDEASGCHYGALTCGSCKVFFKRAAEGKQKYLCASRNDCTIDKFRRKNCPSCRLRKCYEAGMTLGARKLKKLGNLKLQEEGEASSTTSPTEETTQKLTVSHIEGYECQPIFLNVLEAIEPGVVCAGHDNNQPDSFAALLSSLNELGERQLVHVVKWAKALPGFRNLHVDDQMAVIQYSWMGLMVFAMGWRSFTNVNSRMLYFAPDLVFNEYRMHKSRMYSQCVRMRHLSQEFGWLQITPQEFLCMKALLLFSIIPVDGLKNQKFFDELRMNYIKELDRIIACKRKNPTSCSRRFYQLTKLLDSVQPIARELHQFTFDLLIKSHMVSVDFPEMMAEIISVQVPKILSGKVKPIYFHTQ

CC1CCC(C(C)(C)O)CC1 (stereo not given)
inactive: max response [1] 0.893% | Potency [2] | Potency [3] | Potency [4] | Potency [5] | Potency [6] | Potency [7] | Potency [8] | Potency [9] | Potency [10] | Potency [11] | Potency [12] | Potency [13] | Potency [14] | Potency [15] | Potency [16] | Potency [17] | Potency [18] | Potency [19] | Potency [20]

C/C(=N\[Si](C)(C)C)O[Si](C)(C)C
inactive: max response [1] -1.35% | Potency [2] | Potency [3] | Potency [4] | Potency [5] | Potency [6] | Potency [7] | Potency [8] | Potency [9] | Potency [10] | Potency [11] | Potency [12] | Potency [13] | Potency [14] | Potency [15] | Potency [16] | Potency [17] | Potency [18] | Potency [19] | Potency [20]

O=C1OCc2ccccc21
inactive: max response [1] 15.2% | Potency [2] | Potency [3] | Potency [4] | Potency [5] | Potency [6] | Potency [7] | Potency [8] | Potency [9] | Potency [10] | Potency [11] | Potency [12] | Potency [13] | Potency [14] | Potency [15] | Potency [16] | Potency [17] | Potency [18] | Potency [19] | Potency [20]

Nc1ccc(F)c([N+](=O)[O-])c1
inactive: max response [1] 4.61% | Potency [2] | Potency [3] | Potency [4] | Potency [5] | Potency [6] | Potency [7] | Potency [8] | Potency [9] | Potency [10] | Potency [11] | Potency [12] | Potency [13] | Potency [14] | Potency [15] | Potency [16] | Potency [17] | Potency [18] | Potency [19]

CCOC(=O)[C@H](C)O
inactive: max response [1] 7.55% | Potency [2] | Potency [3] | Potency [4] | Potency [5] | Potency [6] | Potency [7] | Potency [8] | Potency [9] | Potency [10] | Potency [11] | Potency [12] | Potency [13] | Potency [14] | Potency [15] | Potency [16] | Potency [17] | Potency [18] | Potency [19]

COC(=O)c1ccc([N+](=O)[O-])cc1
inactive: max response [1] -4.75% | Potency [2] | Potency [3] | Potency [4] | Potency [5] | Potency [6] | Potency [7] | Potency [8] | Potency [9] | Potency [10] | Potency [11] | Potency [12] | Potency [13] | Potency [14] | Potency [15] | Potency [16] | Potency [17] | Potency [18] | Potency [19] | Potency [20]

CCCCCCCCc1ccc(Nc2ccc(CCCCCCCC)cc2)cc1
inactive: max response [1] -0.6% | Potency [2] | Potency [3] | Potency [4] | Potency [5] | Potency [6] | Potency [7] | Potency [8] | Potency [9] | Potency [10] | Potency [11] | Potency [12] | Potency [13] | Potency [14] | Potency [15] | Potency [16] | Potency [17] | Potency [18] | Potency [19] | Potency [20]

O=c1[nH]cccc1O
inactive: max response [1] -23.7% | Potency [2] | Potency [3] | Potency [4] | Potency [5] | Potency [6] | Potency [7] | Potency [8] | Potency [9] | Potency [10] | Potency [11] | Potency [12] | Potency [13] | Potency [14] | Potency [15] | Potency [16] | Potency [18] | Potency [19]

Cc1cccc(C)c1C
inactive: max response [1] 4% | Potency [2] | Potency [3] | Potency [4] | Potency [5] | Potency [6] | Potency [7] | Potency [8] | Potency [9] | Potency [10] | Potency [11] | Potency [12] | Potency [13] | Potency [14] | Potency [15] | Potency [16] | Potency [17] | Potency [18] | Potency [19]

CCCCNc1ccc(NCCCC)c2c1C(=O)c1ccccc1C2=O
inactive: max response [1] -1.48% | activity change [2] 0.143% [at 15.8 µM, hits give high values] | cytotoxicity increase [3] -0.637% [at 15.8 µM] | activity change, negative = cytotoxic [4] -3.72% [at 15.8 µM] | cytotoxicity [5] -4.17% [at 15.8 µM] | cytotoxicity increase [6] -3.23% [at 15.8 µM] | activity change, negative = cytotoxicity [7] -4.14% [at 15.8 µM] | cytotoxicity increase [8] -0.0716% [at 15.8 µM] | cytotoxicity [9] 3.56% [at 15.8 µM] | cytotoxicity increase [10] -3.73% [at 15.8 µM] | cytotoxicity increase [11] 1.22% [at 15.8 µM] | activity change, negative = cytotoxic [12] 0.554% [at 15.8 µM] | activity change, negative = cytotoxicity [13] -0.0547% [at 15.8 µM] | activity change, negative = cytotoxicity [14] 3.79% [at 15.8 µM] | activity change [15] 0.839% [at 15.8 µM, hits give high values] | activity change, negative = cytotoxicity [16] 1.94% [at 15.8 µM] | cytotoxicity increase [17] -2.69% [at 15.8 µM] | activity change, negative = cytotoxicity [18] -14.1% [at 19 µM] | viability change, negative = cytotoxic [19] -9.45% [at 19 µM] | activity, negative = inhibition [20] -3.08% [at 19 µM]

CC(CC(C)(C)C)CC(C)(C)CC(C)(C)C (stereo not given)
inactive: max response [1] 3.32% | Potency [2] | Potency [3] | Potency [4] | Potency [5] | Potency [6] | Potency [7] | Potency [8] | Potency [9] | Potency [10] | Potency [11] | Potency [12] | Potency [13] | Potency [14] | Potency [15] | Potency [16] | Potency [17] | Potency [18] | Potency [19] | Potency [20]
